The record followed here is ChEMBL document CHEMBL1961873, “Compounds: GSK PKIS; Assays: Nanosyn kinase panel” (2012).

One may read the inhibition as the change of the read-out against control, counted positive when it falls.

In experiment [1] the target is RAF proto-oncogene serine/threonine-protein kinase (Homo sapiens) (UniProt P04049). To be noted: at 1 µM.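 Further: values are the mean percent inhibition of CRAF.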
In experiment [2] the target is T1, Interleukin-1 receptor-associated kinase 4 (Homo sapiens) (UniProt Q9NWZ3).
T1 sequence (whole entry): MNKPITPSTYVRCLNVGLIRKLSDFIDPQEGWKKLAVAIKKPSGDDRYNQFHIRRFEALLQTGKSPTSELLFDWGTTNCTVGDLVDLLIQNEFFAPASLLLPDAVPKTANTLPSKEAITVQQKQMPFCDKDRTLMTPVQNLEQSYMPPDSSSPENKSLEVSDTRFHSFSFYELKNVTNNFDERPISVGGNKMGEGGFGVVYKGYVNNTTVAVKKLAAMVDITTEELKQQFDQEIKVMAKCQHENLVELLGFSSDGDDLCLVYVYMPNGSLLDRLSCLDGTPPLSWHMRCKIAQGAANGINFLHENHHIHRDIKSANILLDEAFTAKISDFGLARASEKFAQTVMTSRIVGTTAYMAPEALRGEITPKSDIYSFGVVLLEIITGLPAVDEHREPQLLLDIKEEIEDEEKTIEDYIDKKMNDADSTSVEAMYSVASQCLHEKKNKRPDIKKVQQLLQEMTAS
The settings on record: at 0.1 µM.

The target of experiment [3] is T1, Interleukin-1 receptor-associated kinase 4 (Homo sapiens). To be noted: at 1 µM.
Experiment [4] deals with Leucine-rich repeat serine/threonine-protein kinase 2 (Homo sapiens) (UniProt Q5S007). To be noted: at 0.1 µM.
Leucine-rich repeat serine/threonine-protein kinase 2 (Homo sapiens), sequence (Q5S007 whole entry): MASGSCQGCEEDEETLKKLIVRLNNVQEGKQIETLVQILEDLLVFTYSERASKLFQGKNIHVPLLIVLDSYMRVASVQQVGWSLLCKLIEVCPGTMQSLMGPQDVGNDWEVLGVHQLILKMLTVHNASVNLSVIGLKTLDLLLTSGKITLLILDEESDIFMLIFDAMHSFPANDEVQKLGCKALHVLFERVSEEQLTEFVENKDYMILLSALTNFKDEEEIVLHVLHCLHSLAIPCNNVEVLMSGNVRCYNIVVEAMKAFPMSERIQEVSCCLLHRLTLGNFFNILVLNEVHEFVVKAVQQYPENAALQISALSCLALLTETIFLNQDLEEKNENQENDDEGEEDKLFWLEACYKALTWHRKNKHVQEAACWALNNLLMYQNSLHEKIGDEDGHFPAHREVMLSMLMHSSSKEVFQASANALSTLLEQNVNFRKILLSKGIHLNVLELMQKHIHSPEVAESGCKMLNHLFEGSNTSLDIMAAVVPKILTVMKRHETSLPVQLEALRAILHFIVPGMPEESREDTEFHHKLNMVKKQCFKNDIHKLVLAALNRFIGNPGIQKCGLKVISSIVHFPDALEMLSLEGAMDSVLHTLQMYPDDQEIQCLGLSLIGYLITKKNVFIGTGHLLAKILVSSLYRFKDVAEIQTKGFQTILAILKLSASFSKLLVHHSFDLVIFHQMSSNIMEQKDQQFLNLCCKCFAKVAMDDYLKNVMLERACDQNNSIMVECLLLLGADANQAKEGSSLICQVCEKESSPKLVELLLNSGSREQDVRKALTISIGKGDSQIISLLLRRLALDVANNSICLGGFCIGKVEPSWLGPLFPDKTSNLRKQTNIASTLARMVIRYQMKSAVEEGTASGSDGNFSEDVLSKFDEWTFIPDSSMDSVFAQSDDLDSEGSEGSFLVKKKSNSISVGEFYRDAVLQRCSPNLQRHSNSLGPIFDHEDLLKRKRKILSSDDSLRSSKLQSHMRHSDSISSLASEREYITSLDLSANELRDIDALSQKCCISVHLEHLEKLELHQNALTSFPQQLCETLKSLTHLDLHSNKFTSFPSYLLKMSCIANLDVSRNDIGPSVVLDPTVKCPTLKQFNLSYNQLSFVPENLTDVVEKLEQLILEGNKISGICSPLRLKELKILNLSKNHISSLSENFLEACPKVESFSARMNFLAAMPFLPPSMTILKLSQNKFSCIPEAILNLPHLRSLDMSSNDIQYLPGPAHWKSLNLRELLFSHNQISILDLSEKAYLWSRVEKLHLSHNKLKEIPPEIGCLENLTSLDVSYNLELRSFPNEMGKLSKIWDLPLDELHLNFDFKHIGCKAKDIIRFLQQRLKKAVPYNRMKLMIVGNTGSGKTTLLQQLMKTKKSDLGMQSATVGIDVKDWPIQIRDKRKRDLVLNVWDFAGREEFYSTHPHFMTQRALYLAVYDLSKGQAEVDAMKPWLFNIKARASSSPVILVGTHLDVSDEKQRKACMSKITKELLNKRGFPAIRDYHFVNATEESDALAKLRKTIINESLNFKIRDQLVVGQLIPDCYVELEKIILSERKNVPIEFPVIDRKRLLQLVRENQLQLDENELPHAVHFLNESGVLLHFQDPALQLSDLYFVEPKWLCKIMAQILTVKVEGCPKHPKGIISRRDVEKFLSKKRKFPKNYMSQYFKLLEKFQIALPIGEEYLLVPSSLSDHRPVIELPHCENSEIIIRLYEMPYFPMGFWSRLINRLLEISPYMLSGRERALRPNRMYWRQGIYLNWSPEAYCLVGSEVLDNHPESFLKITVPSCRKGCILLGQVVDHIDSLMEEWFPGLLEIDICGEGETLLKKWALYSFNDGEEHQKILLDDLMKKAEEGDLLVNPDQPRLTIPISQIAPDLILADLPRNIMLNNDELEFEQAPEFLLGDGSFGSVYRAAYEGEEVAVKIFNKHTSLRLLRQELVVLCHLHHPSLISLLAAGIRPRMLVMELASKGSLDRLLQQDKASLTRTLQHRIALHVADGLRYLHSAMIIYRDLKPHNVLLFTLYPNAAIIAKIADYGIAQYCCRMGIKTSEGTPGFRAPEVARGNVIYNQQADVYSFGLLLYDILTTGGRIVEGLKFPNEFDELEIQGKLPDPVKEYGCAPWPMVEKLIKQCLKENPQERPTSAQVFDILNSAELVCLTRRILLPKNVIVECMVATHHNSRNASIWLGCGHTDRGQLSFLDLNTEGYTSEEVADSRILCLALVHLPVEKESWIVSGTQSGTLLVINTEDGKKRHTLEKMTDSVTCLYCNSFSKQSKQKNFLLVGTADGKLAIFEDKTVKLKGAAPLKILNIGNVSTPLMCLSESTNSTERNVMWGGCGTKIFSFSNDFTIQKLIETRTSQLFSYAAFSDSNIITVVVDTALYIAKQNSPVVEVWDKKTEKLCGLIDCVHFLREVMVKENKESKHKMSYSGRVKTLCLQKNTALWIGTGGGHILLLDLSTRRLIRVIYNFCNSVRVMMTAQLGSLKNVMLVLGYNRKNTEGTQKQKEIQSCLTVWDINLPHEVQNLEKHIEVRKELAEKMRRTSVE
Experiment [5] has the same target. The settings on record: at 1 µM.
The test system of experiment [6] is Leucine-rich repeat serine/threonine-protein kinase 2 (Homo sapiens), Q5S007 [G2019S]. The settings on record: at 0.1 µM.
Leucine-rich repeat serine/threonine-protein kinase 2 (Homo sapiens), Q5S007 [G2019S], sequence (Q5S007 whole entry G2019S): as the sequence (Q5S007 whole entry) above, with G2019S counted along it
Experiment [7] shares this test system. The settings on record: at 1 µM.

RAF proto-oncogene serine/threonine-protein kinase (Homo sapiens), sequence (P04049 whole entry): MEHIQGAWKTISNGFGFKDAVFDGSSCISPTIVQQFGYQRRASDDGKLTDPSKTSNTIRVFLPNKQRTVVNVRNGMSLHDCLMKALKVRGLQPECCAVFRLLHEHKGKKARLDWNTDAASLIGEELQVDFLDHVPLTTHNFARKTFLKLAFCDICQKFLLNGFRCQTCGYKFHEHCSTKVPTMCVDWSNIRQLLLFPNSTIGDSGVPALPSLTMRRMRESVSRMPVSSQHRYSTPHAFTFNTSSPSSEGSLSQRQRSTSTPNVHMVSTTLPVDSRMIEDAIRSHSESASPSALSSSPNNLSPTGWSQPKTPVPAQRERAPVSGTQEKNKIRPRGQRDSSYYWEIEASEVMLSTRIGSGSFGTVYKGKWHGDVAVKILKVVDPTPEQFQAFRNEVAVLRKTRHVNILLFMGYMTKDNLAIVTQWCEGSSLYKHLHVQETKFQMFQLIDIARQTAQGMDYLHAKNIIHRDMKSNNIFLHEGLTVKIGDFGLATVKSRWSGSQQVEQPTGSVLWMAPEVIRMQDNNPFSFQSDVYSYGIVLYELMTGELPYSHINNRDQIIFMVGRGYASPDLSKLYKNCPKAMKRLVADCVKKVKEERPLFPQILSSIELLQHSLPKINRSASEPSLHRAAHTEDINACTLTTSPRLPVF

In the case of `CNC(=O)c1cncc(/C=C/c2c(C)cccc2C)c1`, the inhibition in experiment [1] was -0.25%; in experiment [2], -1.78%; in experiment [3] it was 0.42%; in experiment [4], -5.56%; in experiment [5] it was -1.97%; in experiment [6] it was -3.85%. Moreover, the inhibition in experiment [7] is -1.34%.

Turning to `c1ccc(-c2n[nH]cc2-c2ccnc(-c3ccc(OCCN4CCOCC4)cc3)c2)nc1`, the inhibition in experiment [1] is 0.21%; in experiment [2] it was 2.23%; in experiment [3] it was 0.43%; in experiment [4], 11%; in experiment [5], 8.18%; in experiment [6], 6.06%. The inhibition in experiment [7] was 13.7%.

Turning to `Nc1nccc(-c2c(-c3ccc(F)cc3)ncn2C2CCC(O)CC2)n1` (centres undefined), the inhibition in experiment [1] is -9.19%; in experiment [2] it was -0.79%; in experiment [3] it was -1%; in experiment [4] it was -0.71%; in experiment [5] it was 0.86%; in experiment [6] it was 1.56%. For the same molecule, the inhibition in experiment [7] is 4.03%.

As for `COc1ccc2cc(-c3c(-c4ccncc4)nc(-c4ccc(S(C)(=O)=O)cc4C)n3C)ccc2c1`, the inhibition in experiment [1] worked out at 2.24%; in experiment [2], 3.69%; in experiment [3], 2.09%; in experiment [4] it was 1.75%; in experiment [5], 6.91%; in experiment [6], 2.55%. Also, the inhibition in experiment [7] came to 10.2%.

As to `NS(=O)(=O)c1ccc(N/N=C2\C(=O)Nc3ccc(-c4cnco4)cc32)cc1`, the inhibition is -0.01% in experiment [1]; 0.31% in experiment [2]; 1.08% in experiment [3]; 9.37% in experiment [4]; 52.5% in experiment [5]; 32.2% in experiment [6]. Besides, in experiment [7], the inhibition is 55.8%.

Consider `CCc1nccc2c1nc(-c1nonc1N)n2CC`, for which the inhibition is -5.16% in experiment [1]; 2.27% in experiment [2]; -1.82% in experiment [3]; 0.68% in experiment [4]; 2.47% in experiment [5]; 0.78% in experiment [6]. Besides, the inhibition in experiment [7] was 2.99%.

As for `O=C(Nc1n[nH]c2cc(-c3cc(F)ccc3F)ccc12)C1CC1`, the inhibition was -0.98% in experiment [1]; 2.21% in experiment [2]; 1.18% in experiment [3]; 2.33% in experiment [4]; 3.26% in experiment [5]; 1.81% in experiment [6]. The inhibition in experiment [7] is 6.24%.

For `C#Cc1cccc(Nc2ncnc3ccc(OCCCCNCCS(C)(=O)=O)cc23)c1`, the inhibition in experiment [1] was -0.78%; in experiment [2] it was 4.25%; in experiment [3], 2.41%; in experiment [4], -4.32%; in experiment [5] it was 1.7%; in experiment [6], -0.62%. Further, the inhibition in experiment [7] was 5.54%.

As to `C[C@@H](Oc1cc(-n2cnc3ccc(OCC4CCN(C)CC4)cc32)sc1C(N)=O)c1ccccc1Cl`, the inhibition in experiment [1] amounted to 8.07%; in experiment [2], 2.66%; in experiment [3], 6.25%; in experiment [4] it was 8.16%; in experiment [5], 17.3%; in experiment [6], 11.1%. In addition, the inhibition in experiment [7] was 33.5%.

As to `COc1cc(C)c(N(C)C(=O)CN(C)C)cc1Nc1nc(Nc2cccc(F)c2C(N)=O)c2cc[nH]c2n1`, the inhibition was -0.93% in experiment [1]; -1.54% in experiment [2]; 1.55% in experiment [3]; 20.4% in experiment [4]; 18.8% in experiment [5]; 45.5% in experiment [6]. Besides, the inhibition in experiment [7] stood at 57.7%.

On to `COc1cccc(-n2cnc3c(N/N=C/c4ccncc4)ncnc32)c1`, for which the inhibition in experiment [1] was -4.3%; in experiment [2] it was -2.35%; in experiment [3] it was 0.01%; in experiment [4], -1.76%; in experiment [5], 7.17%; in experiment [6], 0.11%. Further, in experiment [7], the inhibition was 18.1%.

With `COc1cc2ncn(-c3cc(OCCc4ccccc4)c(C(N)=O)s3)c2cc1OC`, the inhibition in experiment [1] is -9.47%; in experiment [2], 2.95%; in experiment [3], 0.72%; in experiment [4], 4.52%; in experiment [5], 10.8%; in experiment [6], 6.42%. Moreover, the inhibition in experiment [7] worked out at 32.5%.

In the case of `CN(C)c1ccc2c(c1)/C(=C/Nc1ccc(S(N)(=O)=O)cc1)C(=O)N2`, the inhibition was -6.53% in experiment [1]; 2.88% in experiment [2]; 0.86% in experiment [3]; 5.77% in experiment [4]; 16.7% in experiment [5]; 7.03% in experiment [6]. Also, the inhibition in experiment [7] was determined as 36.4%.

For the molecule `Fc1ccc(-c2ncn(C3CCNCC3)c2-c2ccnc(Oc3ccc4c(c3)OCO4)n2)cc1`, the inhibition in experiment [1] is -0.17%; in experiment [2], 2.54%; in experiment [3], 2.7%; in experiment [4] it was 5.57%; in experiment [5] it was 11.2%; in experiment [6] it was 6.45%. The inhibition in experiment [7] is 10.9%.

Take `CCS(=O)(=O)c1ccc(OC)c(Nc2ncc(-c3cccc(-c4ccccc4F)c3)o2)c1`: the inhibition in experiment [1] is -8.29%; in experiment [2], 1.45%; in experiment [3], 0.38%; in experiment [4], 1.95%; in experiment [5], 11.6%; in experiment [6], 4.86%. In experiment [7], the inhibition turned out to be 19.5%.

With `COc1cc2ncn(-c3cc(OCc4cccs4)c(C(N)=O)s3)c2cc1OC`, the inhibition in experiment [1] was 6.17%; in experiment [2], -3.1%; in experiment [3] it was 1.66%; in experiment [4], 2.29%; in experiment [5] it was 9.04%; in experiment [6], 15.9%. Further, the inhibition in experiment [7] was 54%.

With `COc1cc(N2CCN(C(C)C)CC2)ccc1Nc1nc(Nc2ccc(F)cc2C(=O)NC[C@@H](O)CO)c2cc[nH]c2n1`, the inhibition in experiment [1] was determined as 2.01%; in experiment [2], 3.02%; in experiment [3] it was 2.5%; in experiment [4], 10.5%; in experiment [5], 14.5%; in experiment [6], 48.9%. Also, the inhibition in experiment [7] came out at 55.5%.
